In the library only some 1.1% were active in any assay of this set; here they are far more common.
S1P2 ag = S1P2 receptor agonists, primary screen, cell-based | AID 729, 2007 | activation, % at 4.5 µM | S1P2-expressing cell line, agonist reporter read-out | 0.46% of 97,000 active | Sphingosine 1-phosphate receptor 2 (Homo sapiens), O95136; in the data active = activation above about 16%;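 note: 0% = vehicle low control and 100% = maximal reference agonist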
GALR2 antag = GALR2 antagonists in receptor-expressing cells, primary screen; Galanin receptor type 2 (Homo sapiens), O43603; antagonist mode; 0.39% of 140,000 active; inhibition, % at 4 µM; in the data active = inhibition above about 27%;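 note: cells stimulated with galanin 1-16 at roughly its EC80; 0% = agonist challenge control and 100% = basal control without agonist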
Target sequence (O43603 whole entry, looked up): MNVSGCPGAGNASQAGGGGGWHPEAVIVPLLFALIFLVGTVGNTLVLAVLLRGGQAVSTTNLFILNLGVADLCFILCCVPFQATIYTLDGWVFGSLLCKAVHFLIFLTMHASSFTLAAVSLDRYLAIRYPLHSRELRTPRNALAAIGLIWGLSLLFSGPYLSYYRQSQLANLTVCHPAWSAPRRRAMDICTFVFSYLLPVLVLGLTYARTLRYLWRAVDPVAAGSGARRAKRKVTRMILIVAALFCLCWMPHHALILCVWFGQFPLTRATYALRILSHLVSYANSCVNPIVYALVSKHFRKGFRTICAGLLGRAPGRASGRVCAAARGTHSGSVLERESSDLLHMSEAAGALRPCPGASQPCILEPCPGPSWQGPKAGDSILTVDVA
S1P2 blocker = human S1P2 receptor antagonists, primary screen, cell-based; cell-based S1P2 antagonist assay, inhibition at 5 uM; inhibition, % at 5 µM; 0.21% of 97,000 active; in the data active = inhibition above about 45%;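 note: CRE beta-lactamase reporter cells expressing human S1P2 stimulated with S1P; 0% = agonist at EC80 alone and 100% = agonist plus reference antagonist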
GALR2 ag = GALR2 receptor agonists, primary screen, cell-based; Galanin receptor type 2 (Homo sapiens), O43603; GALR2-expressing cells, agonist activation read-out; activation, % (concentration not given with the values); 0.48% of 140,000 active; AID 803, 2007; in the data active = activation above about 5%, passing the limit was not always enough;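 note: 0% = vehicle buffer wells and 100% = reference agonist at full effect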
Starred values were filed as active, the others as inactive; nt = no result shown.

SMILES	S1P2 ag	GALR2 antag	S1P2 blocker	GALR2 ag
COc1cc2c(cc1OC)/C(=C/C#N)NC(C)(C)C2	26*	-12	-42	0
CS(=O)(=O)N(CC(=O)N/N=C/c1ccc(OCC(=O)N2CCOCC2)cc1)c1ccccc1Cl	nt	3	nt	-1
COC(=O)c1cc2c(ccn2-c2ccc(F)cc2)n1C(C)C	-2	1	4	2
N#CC(c1cccc(Cl)c1)c1ccc2c(C(F)(F)F)cc(C(F)(F)F)nc2n1 (stereo unspecified)	-5	15	88*	-2
COc1ccc(/C=c2\sc3nc(-c4ccccc4)c(-c4ccccc4)n3c2=O)cc1OC	22*	-14	-3	-2
COc1ccc2c(c1)c1ncn(Cc3ccco3)c(=O)c1n2C	19*	-9	-60	1
N=c1c(-c2nc3ccccc3[nH]2)cc(C(=O)c2cccs2)nn1-c1ccc(Cl)cc1	30*	3	-29	-2
Cc1nnc(NC(=O)c2sc3nc(-c4cccs4)cc(C(F)(F)F)c3c2N)s1	-10	8	-1	0
Cc1nc(CCNC(=O)Cc2ccc(Cl)cc2)cs1	34*	13	10	-2
O=C(CSc1nc2c(c(=O)n1-c1ccc(Cl)cc1)SCC2)N1CCOCC1	21*	-6	-8	-1
COc1ccc(C(=O)C(CO)Oc2ccccc2OC)cc1OC (stereo unspecified)	19*	-7	13	-2
COC(=O)c1ccc2nc(C)c(C)nc2c1	-5	-9	-1	-2
O=C(c1cc2ccccc2o1)N1CCN(c2ccccc2Cl)CC1	-4	-6	10	-1
CCOCCOC(=O)c1ccc(-n2cncn2)nc1	-3	2	-16	-3
Cc1ccc(C)c(N2CCN(c3ccc(N4C(=O)COCC4=O)cc3[N+](=O)[O-])CC2)c1	nt	8	nt	-1
NC(=O)COC(=O)CNC(=O)c1ccc(Cl)cc1	-1	-5	0	-2
COc1ccc2c(c1)[nH]c1c(=O)n(Cc3ccco3)cnc12	-6	11	-26	-3
O=c1cc(CNCCCO)c2ccccc2[nH]1	23*	-1	-8	0
C(=C\c1ccccc1)/CSc1nnc(-c2ccccc2)n1Cc1ccco1	53*	-3	-10	-2
CCCOC(=O)c1[nH]c2c(c1C)C(=O)CC(c1ccc(OC)c(OC)c1)C2 (stereo unspecified)	nt	1	nt	5.2*
Cc1cc(C)nc(SCc2nc(N)nc(-c3ccccc3O)n2)n1	4	-6	-13	-3
COc1ccc(CCNS(=O)(=O)c2ccc3c(c2)CCN3C(=O)C2CC2)cc1OC	-5	-8	-8	-1
COc1ccc(C(=O)c2sc(NC(C)C)nc2N)cc1OC	-2	2	8	-3
CC(C)(C)c1ccc(CSc2nnc(-c3ccccn3)n2Cc2ccco2)cc1	32*	-6	1	-2
N#CCN1CCN(CC(=O)Nc2cccc3ccccc23)CC1	760*	3	3	-2
SMILES	S1P2 ag	GALR2 antag	S1P2 blocker	GALR2 ag
C=CCSc1nc2ccccc2n1C(=O)/C=C/c1cc(OC)c(OC)c(OC)c1	-6	7	54*	1
COC(=O)c1ccc2c(c1)C(C)(C)C(/C=C/c1ccc(O)cc1)=[N+]2C	6	25	37	6.8*
O=C1CC(NCc2ccncc2)C(=O)N1c1ccc(Cl)cc1 (stereo unspecified)	-6	13	7	-6
CCn1c2ccccc2c2cc(Nc3cc(C)nc4ncnn34)ccc21	nt	34*	nt	3
CC1CCc2sc(C(=O)N=Nc3c(O)[nH]c4ccccc34)cc2C1 (stereo unspecified)	nt	-17	nt	0
CC(=O)Nc1cc(NC(C)=O)cc(C(=O)NC(C)(C)C)c1	-2	2	3	-1
COc1cc2c(cc1OC)C1=C(C#N)CN(CC(=O)O)CN1CC2	23*	-8	-28	-1
Cc1cccc(OCC(=O)NC(=S)Nc2ccc(S(=O)(=O)NC3CCCCC3)cc2)c1	-6	-3	1	-2
COc1ccccc1CCNCc1ccc(OC)c(OCc2ccccc2)c1	-5	18	48*	-1
O=C(CSc1ncnc2c1oc1ccccc12)NCc1ccc(F)cc1	0	12	-17	-2
c1ccc(Oc2cccc(NC3=NCCC3)c2)cc1	-4	-4	4	-2
CC(=O)Nc1ccccc1-c1nc2ccccc2nc1OCC(=O)c1ccc2ccccc2c1	-7	-7	2	-2
NC(=O)c1nn(-c2ccccc2)nc1NC(=O)Cn1nnc(-c2ccccc2)n1	nt	-2	nt	5.2*

Source: PubChem BioAssay
